Source: the supplement of paper PMC10981050
Counter-ions that a name gives are not always drawn.

Each compound was assayed on K562 (assay: cell viability relative to vehicle control; higher = less cytotoxic). Conditions: 10 µM; SRSF2 genotype: SRSF2 wt/wt.
Summary of the method: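 CRISPR-edited SRSF2 P95 mutant and isogenic wild-type clones of four leukaemia lines were screened against Selleck bioactive, kinase and epigenetic probe libraries, with identity-inconsistent compounds removed. Compounds were acoustically dispensed into 384-well plates at a single 10 µM dose, with 2000 cells in 50 µL medium per well. After 48 h, supernatant was removed and CellTiter-Glo luminescence was read. Viability was expressed as percent of the on-plate DMSO vehicle control, analysed in Genedata Screener.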

SMILES	cell viability [%]
O=C(Nc1cc(Cl)cc2c1[nH]c1cnccc12)c1cccnc1	88.8
Cc1cc(-c2ccc(/N=N/c3ccc4c(S(=O)(=O)O)cc(S(=O)(=O)O)c(N)c4c3O)c(C)c2)ccc1/N=N/c1ccc2c(S(=O)(=O)O)cc(S(=O)(=O)O)c(N)c2c1O [Evans Blue]	62.8
COc1cc(N2CCN(C)CC2)ccc1Nc1ncc2c(n1)N(C)c1ccccc1C(=O)N2	78.9
COc1cc2c(cc1OC)-c1cc3ccc(OC)c(OC)c3c[n+]1CC2 [Palmatine chloride]	75.1
C[C@H]1CO[C@@H]2Cn3cc(C(=O)NCc4ccc(F)cc4F)c(=O)c(O)c3C(=O)N12	71.5
CN(C)CCc1c[nH]c2ccc(Cn3cncn3)cc12 [Rizatriptan Benzoate (Maxalt)]	84.2
Cc1ccc(NC(=O)C2(c3ccc4c(c3)OC(F)(F)O4)CC2)nc1-c1cccc(C(=O)O)c1 [VX-809 (Lumacaftor)]	112
C=CC(=O)Nc1cccc(Nc2nc(Nc3ccc(Oc4ccnc(C(=O)NC)c4)cc3)ncc2F)c1	85.1
Cc1cc(Nc2ncc(Cl)c(Nc3ccccc3S(=O)(=O)C(C)C)n2)c(OC(C)C)cc1C1CCNCC1 [Ceritinib (LDK378)]	0.14
C[C@@H](Oc1cc(-n2cnc3ccc(CN4CCN(C)CC4)cc32)sc1C(N)=O)c1ccccc1C(F)(F)F	34.1
CC(C)c1onc(-c2c(Cl)cccc2Cl)c1COc1ccc(/C=C/c2cccc(C(=O)O)c2)c(Cl)c1	99.7
C[C@@H]1O[C@@H](O[C@H]2[C@H](Oc3cc(O)c(C(=O)CCc4ccc(O)cc4)c(O)c3)O[C@H](CO)[C@@H](O)[C@@H]2O)[C@H](O)[C@H](O)[C@H]1O [Naringin Dihydrochalcone (Naringin DC)]	94.5
CC(=O)[C@H]1CC[C@H]2[C@@H]3CCC4=CC(=O)CC[C@]4(C)[C@H]3CC[C@]12C [Progesterone (Prometrium)]	81.7
CCOc1cc(C=O)ccc1OC(C)=O [Ethyl vanillin acetate]	102
Clc1ccc(CSC(Cn2ccnc2)c2ccc(Cl)cc2Cl)cc1 (stereo not given) [Sulconazole Nitrate]	62.7
Cc1[nH]c(/C=C2\C(=O)Nc3ccc(S(=O)(=O)Cc4c(Cl)cccc4Cl)cc32)c(C)c1C(=O)N1CCC[C@@H]1CN1CCCC1	81.8
CN(C)CCCC1(c2ccc(F)cc2)OCc2cc(C#N)ccc21 (stereo not given) [Citalopram HBr]	92.5
Cc1cc(Nc2cc(N)ncn2)c(=O)n2c1C(=O)NC21CCCCC1	87.7
COc1ccc2c(c1O)-c1c(O)c(OC)cc3c1[C@H](C2)[N+](C)(C)CC3 [Magnoflorine]	101
CN1CCN(c2ccc(Nc3cc(-c4cccc(-n5ccc6cc(C7CC7)cc(F)c6c5=O)c4CO)cn(C)c3=O)nc2)CC1	29.8

SMILES	cell viability [%]
Cc1cccc(C)c1N(CC(=O)Nc1ccc(-c2ncon2)cc1)C(=O)C1CCS(=O)(=O)CC1 [Amenamevir]	98.8
O=C1C[C@@H]2[C@@H](CO)[C@H](O)C[C@@H]2O1 [Corey Lactone Diol]	101
CC(=O)/N=c1/sc(S(N)(=O)=O)nn1C [Methazolamide]	95.2
O=C(NCc1ccncc1)C12CC3CC(C1)CC(c1ccc(Cl)cc1)(C3)C2	72.3
COc1cc2c(=O)c(-c3ccc(O)cc3)coc2cc1O[C@@H]1O[C@H](CO)[C@@H](O)[C@H](O)[C@H]1O [Glycitin]	101
O=c1cc(-c2ccccc2)oc2c1ccc1ccccc12 [alpha-Naphthoflavone]	95.9
CC(CN(C)C)Oc1nc(Nc2cc3cccc(Cl)c3cn2)cnc1C#N (stereo not given)	44.9
C[C@@H](Oc1ccc2[nH]nc(/C=C/c3cnn(CCO)c3)c2c1)c1c(Cl)cncc1Cl	30.1
C1=N/C2=N/c3ccc(OCCN4CCCC4)c(c3)COC/C=C/COCc3cccc(c3)C(=C1)N2 [Pacritinib (SB1518)]	4.47
C[C@H]1C[C@H]2[C@@H]3CCC4=CC(=O)C=C[C@]4(C)[C@@]3(F)[C@@H](O)C[C@]2(C)[C@@]1(O)C(=O)CO [Betamethasone (Celestone)]	89.5
OCCN(CCO)c1nc(N2CCCCC2)c2nc(N(CCO)CCO)nc(N3CCCCC3)c2n1 [Dipyridamole (Persantine)]	94.8
CCOc1ccccc1OC(c1ccccc1)C1CNCCO1 (stereo not given) [Reboxetine mesylate]	90.7
CC(C)n1nccc1-c1ncccc1COc1cccc(O)c1C=O [Voxelotor(GBT440, GTx011)]	91.8
Cc1ccc(N(CC2=NCCN2)c2cccc(O)c2)cc1 [Phentolamine Mesylate]	92.5
O=C(NO)c1cccc(C(=O)NCCc2ccccc2)c1	101
O=c1ccn(C2OC(CO)C(O)C2O)c(=O)[nH]1 (stereo not given)	99.6
CC1(C)S[C@@H]2[C@H](NC(=O)[C@H](N)c3ccccc3)C(=O)N2[C@H]1C(=O)OCOC(=O)[C@@H]1N2C(=O)C[C@H]2S(=O)(=O)C1(C)C [Sultamicillin]	106
Cc1cc(OCCCS(C)(=O)=O)cc(C)c1-c1cccc(COc2ccc3c(c2)OC[C@H]3CC(=O)O)c1	91.3
CCCC1O[C@@H]2C[C@H]3[C@@H]4CCC5=CC(=O)C=C[C@]5(C)[C@H]4[C@@H](O)C[C@]3(C)[C@]2(C(=O)CO)O1 (stereo not given in full) [Budesonide]	83.7
CC(C)n1nc(-c2ccc(NC(=O)Nc3cc(C(F)(F)F)ccc3F)cc2)c2c(N)ncnc21	19
